# The whole screen tested about 310,000 compounds, of which about 14,000 (4.5%) showed an effect of 50% or more. The effect is printed as a negative number. The full list was thinned out, with strong results kept by preference.
# Biological target: human ether-à-go-go-related gene (hERG) potassium channel (human, UniProt Q12809)
# Test: primary screen, population patch clamp on CHO cells stably expressing hERG; higher = less effect of the substance
# Description: Briefly, Chinese hamster ovary (CHO) cells stably expressing the hERG channel were dislodged from tissue culture flasks and dispensed into PPC plates. […] During the recording, background leak currents were estimated by a 100 ms step to -80 mV from an initial holding potential of -70 mV and subtracted from the subsequent current measurement. The campaign was conducted in two phases using slight differences in recording protocol. In the first phase, the initial voltage pulse used a 100 ms step to -30 mV from a holding potential of -70 mV, a 2 s conditioning step to +25 mV, and a 2 s test step to -30 mV. During the second phase of the screen, the potential during the conditioning step was raised to +45 mV. In both phases of the campaign, a secondary voltage pulse was applied using the same parameters as the second phase initial pulse. The initial and secondary pulses were applied in the absence of compound, and upon application of 1 μM and 10 μM test concentrations. […]
# 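Also: peak tail current of the secondary pulse compared with the same well before compound.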
# Sequence of human ether-à-go-go-related gene (hERG) potassium channel (Q12809 whole entry, looked up): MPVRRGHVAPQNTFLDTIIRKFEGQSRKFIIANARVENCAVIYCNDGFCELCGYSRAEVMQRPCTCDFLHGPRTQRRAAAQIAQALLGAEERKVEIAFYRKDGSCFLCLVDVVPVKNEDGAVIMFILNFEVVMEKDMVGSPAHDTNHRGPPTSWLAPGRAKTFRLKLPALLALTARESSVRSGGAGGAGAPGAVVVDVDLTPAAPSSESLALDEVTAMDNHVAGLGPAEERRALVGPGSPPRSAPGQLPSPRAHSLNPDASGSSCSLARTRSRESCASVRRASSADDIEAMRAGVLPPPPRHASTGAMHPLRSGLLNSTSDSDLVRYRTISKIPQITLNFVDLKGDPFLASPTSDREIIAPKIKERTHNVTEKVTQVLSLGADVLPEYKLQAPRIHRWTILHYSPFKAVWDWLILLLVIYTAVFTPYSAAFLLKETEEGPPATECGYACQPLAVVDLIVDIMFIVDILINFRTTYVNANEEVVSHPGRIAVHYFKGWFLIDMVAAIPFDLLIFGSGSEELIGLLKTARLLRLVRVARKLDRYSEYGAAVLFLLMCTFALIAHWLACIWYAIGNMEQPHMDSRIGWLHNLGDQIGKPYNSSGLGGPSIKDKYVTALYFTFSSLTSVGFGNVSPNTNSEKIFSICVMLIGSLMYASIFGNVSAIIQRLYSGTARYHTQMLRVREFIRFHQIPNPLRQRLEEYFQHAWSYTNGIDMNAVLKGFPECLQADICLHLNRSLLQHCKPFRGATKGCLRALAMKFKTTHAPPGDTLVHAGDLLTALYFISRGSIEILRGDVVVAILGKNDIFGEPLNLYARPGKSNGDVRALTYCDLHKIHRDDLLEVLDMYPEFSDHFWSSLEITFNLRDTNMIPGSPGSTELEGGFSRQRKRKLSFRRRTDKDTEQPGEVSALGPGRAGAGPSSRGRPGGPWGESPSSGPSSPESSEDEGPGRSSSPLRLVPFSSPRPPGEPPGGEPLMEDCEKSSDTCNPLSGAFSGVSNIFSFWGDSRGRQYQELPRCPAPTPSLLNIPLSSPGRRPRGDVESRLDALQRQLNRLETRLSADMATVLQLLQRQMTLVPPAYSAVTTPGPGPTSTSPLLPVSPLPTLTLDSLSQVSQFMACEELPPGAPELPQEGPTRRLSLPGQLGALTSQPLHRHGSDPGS
row,Structure (SMILES),"hERG current change (%, negative = inhibition) at 10uM [%]"
1,O=C(NC(=S)Nc1ccccc1F)c1ccc(Br)o1,8.98
2,COc1ccc(-c2ccc(SCc3cccnc3)nn2)cc1OC,29
3,O=C(CCC(=O)NNC(=O)COc1ccc(Br)cc1Br)NCc1ccccc1,16.9
4,CC(C)CCN1CCN(Cc2nc3c(s2)CCCC3)CC1CCO (stereo not drawn),-28.2
5,O=C(Nc1ccccc1F)c1ccc2c(c1)OCO2,15.7
6,CC(C)(C)c1cc[n+](C2=C([O-])c3ccccc3C(=O)/C2=N\S(=O)(=O)c2cccs2)cc1,-44
7,CC(C)NC(=O)CN1C(=O)CSc2ccc(S(=O)(=O)N3CCCC3)cc21,15.6
8,Cc1ccc(S(=O)(=O)N2CCN(C(=O)Cc3ccccc3)CC2)cc1,-26.1
9,CCOC(=O)c1sc(NC(=O)CSc2nncn2C)nc1C,9.68
10,O=C(NC(Cc1ccccc1)C(=O)O)/C(=C/c1ccc([N+](=O)[O-])cc1)NC(=O)c1ccco1 (stereo not drawn),12.6
11,COC(=O)c1[nH]c2ccc(C)cc2c1NC(=O)CN1CCN(c2ccc(F)cc2)CC1,-1.02
12,CCN1CCN(C(CNS(=O)(=O)c2cccs2)c2cccnc2)CC1 (stereo not drawn),-61.4
13,CC(=O)Nc1ccc(NC(=O)c2ccc(N(Cc3ccccc3C)S(C)(=O)=O)cc2)cc1,-7.68
14,O=C(Nc1ccc(Cl)cc1)N1CCCN(Cc2ccccc2F)C1,-26.3
15,O=C1CC(N2CCN(c3ccc(F)cc3)CC2)C(=O)N1Cc1ccccc1 (stereo not drawn),-17.6
16,CCN(c1ccccc1)S(=O)(=O)c1ccc(NN)nc1,-12.2
17,Cc1cc(C(=O)NCCC2=CCCCC2)c(C)o1,7.75
18,Brc1ccc(OCc2nc(-c3ccccn3)n[nH]2)cc1,-3.04
19,O=C(NN1C(=O)c2cc(Br)ccc2NC1c1ccccc1Cl)c1ccncc1 (stereo not drawn),8.83
20,Cc1ccc(S(=O)(=O)N(Cc2cc3ccccc3[nH]c2=O)CC2CCCO2)cc1 (stereo not drawn),10.5
21,Cc1c(Nc2c3ccccc3nc3ccccc23)c(=O)n(-c2ccccc2)n1C,-71
22,COc1ccc(NC(=O)CN(C)C(=O)c2ccc(NC3CC3)c([N+](=O)[O-])c2)cc1,-72.8
23,COc1cc2cc(C)nc(Cc3cccc4ccccc34)c2cc1OC,8.53

row,Structure (SMILES),"hERG current change (%, negative = inhibition) at 10uM [%]"
1,CCn1c(Sc2ccc([N+](=O)[O-])cn2)nnc1-c1ccco1,-66.5
2,CSc1ccccc1NC(=O)CN1CCN(Cc2ccccc2)CC1,-66.3
3,CCC1(O)CC(C(=O)OC)=NN1C(=O)c1ccccc1 (stereo not drawn),7.94
4,CCCCc1c(C)nc2ccccc2c1SCCC#N,-50.6
5,Cc1ccc2c(c1)C1CN(C)CCC1N2C(=O)c1cccs1 (stereo not drawn),-22
6,Cc1cccc(OCCCN2CCCCCC2)c1,-28.2
7,COc1ccc(N(C)S(=O)(=O)c2cccc(C(=O)NC3CCCC3)c2)cc1,-9.64
8,CSCCC(NC(=O)c1ccccc1Br)C(=O)NNC(=O)c1csc(N2CCOCC2)n1 (stereo not drawn),-33.5
9,CCOC(=O)Nc1ccccc1C(=O)Nc1cc(C)cc(C)c1,28.9
10,O=[N+]([O-])c1ccccc1NCc1ccc(Cl)cc1,-19.5
11,O=C(Cn1ncc2c1-c1ccccc1OC2)N1CCN(Cc2ccc3c(c2)OCO3)CC1,-61.3
12,C/C=C/c1ccc(OCCCCN(C)Cc2ccccc2)c(OC)c1.O=C(O)C(=O)O,-79.4
13,COc1cccc(CN2CCN(Cc3cc(OC)c(OC)cc3[N+](=O)[O-])CC2)c1.O=C(O)C(=O)O,-46.3
14,C(=N\N1CCOCC1)/c1ccsc1.O=P(O)(O)O,18.8
15,O=C(Nc1ccc2c(c1)OCO2)N1CCN(c2ccc(F)cc2)CC1,-28
16,O=C(c1ccc(Cl)c(S(=O)(=O)N2CCCCC2)c1)N1CCCC(C(F)(F)F)C1 (stereo not drawn),-31.8
17,COc1ccc(C(=O)Nc2cccc(-c3nnc(-c4ccco4)o3)c2)cc1,-37.4
18,CCOc1ncccc1C(=O)OCc1csc(CC(=O)Nc2ccccc2C)n1,0.199
19,O=C(NCCCN1CCCC1=O)[C@H](CSCc1ccccc1)N1Cc2ccccc2C1=O,1.78
20,O=CN1CCN(C(=O)Cc2ccc([N+](=O)[O-])cc2)CC1,-25.6
21,COc1nc(N/N=C/c2cc3c(cc2Br)OCO3)nc(N2CCOCC2)n1,-27.8
22,Cc1cc(-c2ccccc2)nc(SCc2ccc(C(=O)O)cc2)n1,23.8

# — article PMC4336329 (PLoS ONE, 2015)
